Results on 4 compounds are retold here after PubChem BioAssay.

Assay [1] is described as follows: optical density shifts of acrAB sulA E. coli – strain DRC41, OD650, 48 h, E. coli filamentation inducer project, primary screen (AID 1152).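 Also: E. coli MC1000 strain DRC41 lacking acrAB efflux pump and sulA.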 The following applies: higher = more signal, called active from +8 up or from −8 down.
A short description of assay [2]: probe aLefty1 binding on compound microarray – biochemical, small-molecule microarray, 635/667 nm fluorescence, primary screen (AID 1153).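 Also: score merges spot fluorescence with signal-to-noise ratio from the scanned slide images.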 The settings on record: higher = more signal.
Assay [3] can be described thus: plasmodial surface anion channel blockers, osmotic lysis – cell-based, P. falciparum Indochina, OD700, 1 h, primary screen (AID 1154). The following applies: P. falciparum Indochina infected RBC osmotic lysis, higher = more signal, called active from +8 up or from −8 down.
The nature of assay [4]: plasmodial surface anion channel blockers, osmotic lysis – cell-based, P. falciparum Indochina, OD700, 2 h, primary screen (AID 1155).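 Also: lysis reports solute entry through the parasite surface anion channel PSAC.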 The settings on record: P. falciparum Indochina infected erythrocytes, higher = more signal, called active from +8 up or from −8 down.
Assay [5] is described as follows: changes in parasitized red cell lysis, either direction – P. falciparum Indochina, OD700, 3 h, PSAC antagonist project, primary screen (AID 1156). The following applies: P. falciparum-infected erythrocytes, osmotic lysis, higher = more signal, called active from +8 up or from −8 down.
Assay [6] in a line: plasmodial surface anion channel blockers, osmotic lysis – cell-based, P. falciparum Indochina, OD700, 18 h, primary screen (AID 1157). The settings on record: P. falciparum Indochina infected erythrocytes, osmotic lysis OD700, 18 h; higher = more signal, called active from +8 up or from −8 down.
Assay [7] in a line: S6 kinase pathway phospho-S6 level changes – cell-based, A549, cytoblot, luminescence, serum-stimulated, primary screen (AID 1158).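 Also: serum-stimulated A549 lung adenocarcinoma cells; signal is phosphorylated S6 detected by cytoblot immunostaining with HRP secondary.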 The following applies: 5 h, higher = more signal.
The target in assay [8] is NADPH oxidase 2 (Homo sapiens) (UniProt P04839). The assay can be described thus: compounds shifting NOX2 Amplex Red fluorescence – cell-based, HEK293-NOX2, PMA-stimulated, NOX inhibitor project, primary screen (AID 1159). Also: test concentration not given here. The settings on record: 45 min, higher = more signal, called active from +8 up or from −8 down.
Sequence of NADPH oxidase 2 (Homo sapiens) (P04839 whole entry, looked up): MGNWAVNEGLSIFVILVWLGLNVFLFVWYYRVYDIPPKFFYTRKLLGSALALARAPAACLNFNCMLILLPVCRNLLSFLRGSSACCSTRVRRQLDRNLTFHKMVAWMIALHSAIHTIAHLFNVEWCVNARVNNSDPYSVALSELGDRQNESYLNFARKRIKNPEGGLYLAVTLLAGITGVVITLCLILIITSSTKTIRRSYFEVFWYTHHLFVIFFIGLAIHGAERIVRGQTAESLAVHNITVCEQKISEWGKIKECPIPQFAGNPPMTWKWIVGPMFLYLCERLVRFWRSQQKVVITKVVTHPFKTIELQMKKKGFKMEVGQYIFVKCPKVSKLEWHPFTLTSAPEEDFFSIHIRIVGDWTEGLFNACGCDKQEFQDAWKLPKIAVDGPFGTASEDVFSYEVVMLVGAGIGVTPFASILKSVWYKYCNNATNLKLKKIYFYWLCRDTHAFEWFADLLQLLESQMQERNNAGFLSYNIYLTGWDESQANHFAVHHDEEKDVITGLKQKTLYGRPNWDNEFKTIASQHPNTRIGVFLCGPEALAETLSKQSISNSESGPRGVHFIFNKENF
For assay [9], the target named is NADPH oxidase 4 (Homo sapiens) (UniProt Q9NPH5). As to the kind of experiment: compounds shifting NOX4 Amplex Red fluorescence – cell-based, HEK293-NOX4, tetracycline-induced, NOX inhibitor project, primary screen (AID 1160). The following applies: HEK293-NOX4, Amplex Red H2O2 fluorescence, 45 min; higher = more signal, called active from +8 up or from −8 down.
Sequence of NADPH oxidase 4 (Homo sapiens) (Q9NPH5 whole entry, looked up): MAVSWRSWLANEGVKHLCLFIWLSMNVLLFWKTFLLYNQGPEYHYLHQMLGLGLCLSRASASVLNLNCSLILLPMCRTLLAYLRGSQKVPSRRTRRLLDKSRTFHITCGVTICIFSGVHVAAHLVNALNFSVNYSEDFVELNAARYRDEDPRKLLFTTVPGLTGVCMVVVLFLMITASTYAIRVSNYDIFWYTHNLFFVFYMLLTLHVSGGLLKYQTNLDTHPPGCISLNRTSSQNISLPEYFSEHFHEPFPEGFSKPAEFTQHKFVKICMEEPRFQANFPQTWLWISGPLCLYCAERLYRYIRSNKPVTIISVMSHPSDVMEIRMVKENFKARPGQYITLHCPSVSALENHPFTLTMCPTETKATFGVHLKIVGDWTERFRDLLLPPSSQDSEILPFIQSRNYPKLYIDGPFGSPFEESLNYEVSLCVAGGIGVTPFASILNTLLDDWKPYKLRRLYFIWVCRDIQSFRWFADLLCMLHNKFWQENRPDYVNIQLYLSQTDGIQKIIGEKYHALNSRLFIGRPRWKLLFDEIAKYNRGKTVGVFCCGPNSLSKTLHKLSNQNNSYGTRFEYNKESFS
Assay [10] concerns the target NADPH oxidase 5 (Homo sapiens) (UniProt Q96PH1). As to the kind of experiment: compounds shifting NOX5 Amplex Red fluorescence – cell-based, HEK293-NOX5, NOX inhibitor project, primary screen (AID 1161). The settings on record: HEK293-NOX5, ionomycin, 45 min, higher = more signal.
Assay [11] is described as follows: compound effects on lung adenocarcinoma cell viability – A549, calcein-AM fluorescence, 48 h, basal, profiling panel (AID 1162). Also: test concentration not given here. The settings on record: higher = more signal.
Assay [12] in a line: compound effects on differentiated 3T3-L1 adipocyte viability – cell-based, 3T3-L1 adipocytes, calcein-AM fluorescence, 48 h, basal, profiling panel (AID 1163). Also: test concentration not given here. The settings on record: 3T3-L1 adipocytes viability, higher = more signal.
Assay [13] can be described thus: compound effects on hepatocellular carcinoma cell viability – HepG2, calcein-AM fluorescence, 48 h, basal, profiling panel (AID 1164). Also: test concentration not given here. The settings on record: higher = more signal.
The nature of assay [14]: compound effects on multiple myeloma cell viability – MM1S, calcein-AM fluorescence, 48 h, basal, profiling panel (AID 1165).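 Also: viability of MM1S multiple myeloma cells under basal unstimulated conditions; test concentration not given here.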 The following applies: higher = more signal.
Assay [15] in a line: calcein-AM signal in unstimulated myeloma cells – cell-based, calcein-AM fluorescence, 48 h, PK04 Diversity Set, profiling panel (AID 1166).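 Also: cells grown under basal conditions without added stimulus; test concentration not given here.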 The settings on record: RPMI8226 myeloma viability, higher = more signal.
Assay [16] can be described thus: JC-1 mitochondrial signal, unstimulated HepG2 cells – cell-based, JC-1 fluorescence, 24 h, 100 nL compound, profiling panel (AID 1167). Also: test concentration not given here. The settings on record: HepG2 mitochondrial potential, higher = more signal.
Assay [17] can be described thus: JC-1 mitochondrial signal, unstimulated adipocytes – cell-based, JC-1 fluorescence, 3T3-L1 adipocytes, 24 h, 100 nL compound, profiling panel (AID 1168). Also: test concentration not given here. The settings on record: JC-1 mitochondrial fluorescence, higher = more signal, called active from +8 up or from −8 down.
A short description of assay [18]: JC-1 mitochondrial signal, unstimulated myeloma cells – cell-based, JC-1 fluorescence, RPMI8226, 24 h, 100 nL compound, profiling panel (AID 1169). Also: test concentration not given here. The following applies: JC-1 mitochondrial potential fluorescence, higher = more signal.
A short description of assay [19]: JC-1 mitochondrial signal, unstimulated MM1S myeloma – cell-based, JC-1 fluorescence, 24 h, 100 nL compound, profiling panel (AID 1170). Also: test concentration not given here. The settings on record: MM1S mitochondrial potential, higher = more signal.
Assay [20] is described as follows: resazurin metabolic signal in A549 cells – cell-based, resazurin fluorescence, 24 h, PK04 Diversity Set, profiling panel (AID 1171). Also: test concentration not given here. The following applies: A549 viability, higher = more signal, called active from +8 up or from −8 down.

Each structure is given as a SMILES string. Calls of active or inactive are those of the source.

Sequence of NADPH oxidase 5 (Homo sapiens) (Q96PH1 whole entry, looked up): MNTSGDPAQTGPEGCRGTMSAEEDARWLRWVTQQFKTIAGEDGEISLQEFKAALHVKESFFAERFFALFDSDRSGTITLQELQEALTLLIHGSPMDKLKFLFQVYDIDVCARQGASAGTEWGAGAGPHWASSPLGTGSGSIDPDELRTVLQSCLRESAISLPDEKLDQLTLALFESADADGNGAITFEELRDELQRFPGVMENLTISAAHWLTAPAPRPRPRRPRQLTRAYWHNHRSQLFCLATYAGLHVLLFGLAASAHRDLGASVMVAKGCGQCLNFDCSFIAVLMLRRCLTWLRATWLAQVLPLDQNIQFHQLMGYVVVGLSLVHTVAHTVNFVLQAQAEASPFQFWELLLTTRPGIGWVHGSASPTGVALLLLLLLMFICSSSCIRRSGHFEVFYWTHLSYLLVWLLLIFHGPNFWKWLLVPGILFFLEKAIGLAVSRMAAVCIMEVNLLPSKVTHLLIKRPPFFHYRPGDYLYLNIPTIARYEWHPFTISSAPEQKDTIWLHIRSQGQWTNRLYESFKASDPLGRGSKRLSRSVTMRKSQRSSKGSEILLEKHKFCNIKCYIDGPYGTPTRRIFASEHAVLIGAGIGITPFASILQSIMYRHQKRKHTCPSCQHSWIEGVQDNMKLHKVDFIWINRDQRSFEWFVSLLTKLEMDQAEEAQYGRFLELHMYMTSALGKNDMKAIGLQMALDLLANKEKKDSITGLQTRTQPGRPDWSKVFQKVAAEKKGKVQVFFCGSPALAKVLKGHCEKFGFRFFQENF

Regarding `CC(C)=CCCC(C)=CC(O)C1C=CC2C(=O)N(C)C(=O)C2N1Nc1ccccc1` (stereo not given), the z-score in assay [1] is -1.5 (inactive); in [3], 7.27 (inactive); in assay [4] it was 2.86 (inactive); in assay [5] it was 0.977 (inactive); in [6], 1.93 (inactive); in assay [7], -0.595. The z-score in [8] was -1.51 (inactive); in assay [9] it was -3.97 (inactive); in assay [10] it was -1.98; in assay [11], -1.81; in assay [12], -1.39; in assay [13], -1.35. Moreover, the z-score in assay [14] was -2.56; in assay [15] it was -4.09; in [16], -2.66; in assay [17], 1.29 (inactive); in assay [18], -0.934; in assay [19] it was -1.34. Besides, the z-score in [20] is 0.597 (inactive). The same compound returned a composite z-score in assay [2] of 0.525.

On to `C=CC1(C(=O)OC)CC=C(C(=O)OC)CC1` (stereo not given), for which the z-score in [1] was 0.2 (inactive); in [3] it was 0.655 (inactive); in [4], -0.87 (inactive); in [5], -1.3 (inactive); in assay [6], -1.96 (inactive); in assay [7], 0.674. The z-score in assay [8] was 0.379 (inactive); in [9] it was -0.389 (inactive); in assay [10], -0.0703; in assay [11], 0.211; in [12], 0.0237; in assay [13] it was -0.287. Besides, the z-score is 0.835 in assay [14]; -0.0765 in assay [15]; 1.27 in [16]; 0.562 (inactive) in [17]; -0.093 in [18]; -1.42 in [19]. In addition, the z-score in assay [20] was 0.45 (inactive). In [2], this compound had a composite z-score of 0.0262.

As for `CC(C)C[C@@H]1NC(=O)[C@@H]2C[C@H](C(=O)NCc3ccc(F)cc3)[C@H](c3cccc(OCCO)c3)N2C1=O`, the z-score was 1.39 (inactive) in [1]; 8.19 (active) in assay [3]; 0.722 (inactive) in assay [4]; -1.79 (inactive) in assay [5]; 0.546 (inactive) in assay [6]; 0.74 in [7]. For the same compound, the z-score in assay [8] is 1.33 (inactive); in assay [9] it was 1.08 (inactive); in [10], 1.44; in assay [11], 1.21; in [12], -0.613; in assay [13], 0.259. The z-score in assay [14] was 1.04; in [15], 0.828; in assay [16], 1.9; in assay [17], 0.0605 (inactive); in assay [18], -0.0212; in assay [19], -0.657. Further, the z-score in [20] was 0.234 (inactive). Moreover, in assay [2], the composite z-score is -0.204.

Take `CO[C@H]1O[C@H](CO)[C@@H](OC(=O)Nc2ccccc2)[C@H](OC(=O)Nc2ccccc2)[C@@H]1OC(=O)Nc1ccccc1`: the z-score in assay [1] is -0.24 (inactive); in assay [3], 6.99 (inactive); in assay [4] it was 1.35 (inactive); in assay [5] it was 0.111 (inactive); in [6], 1.18 (inactive); in assay [7], 0.725. The z-score in assay [8] was -3.38 (inactive); in assay [9], -0.394 (inactive); in assay [10], -1.13; in [11], -1.36; in [12] it was 0.875; in [13], -1.68. Also, the z-score in assay [14] is -1.81; in [15], -1.98; in [16], -0.523; in [17] it was 0.348 (inactive); in assay [18], -1.07; in assay [19], 0.0816. In addition, in assay [20], the z-score is -2.01 (inactive). The composite z-score in assay [2] is -0.369.
